Data taken from PubChem BioAssay (Tox21).
“And” between values parts separate entries of the source, which are not always exact repeats. Identical values can stand only once. Records with an inconclusive call do not appear. A call without a number means that no potency is given here. The source holds several records for some structures; these can differ, active in one and inactive in another. The source made the active and inactive calls. The call rests on the fitted dose curve; in most records, active means well fitted activation curve with a large enough effect in the repeat runs; inconclusive means weak or mixed curves; inactive means flat fitted curve, though single readings scatter.

Test: A CellTox Green Cytotoxicity Assay to monitor cytotoxicity in HepG2 cells - 24 hour (AID 1224878); further: nearly all actives have a fitted effect of over 45% in size
Conditions: CellTox Green fluorescence; series mostly up to 76.8 µM
From the text: National Center for Advancing Translational Sciences [NCATS]
NIH Chemical Genomics Center [NCGC]
U.S. Environmental Protection Agency [EPA]
National Institutes of Environmental Health Sciences [NIEHS]
National Toxicology Program [NTP]
Cell-based models are critical for drug discovery. Determining the natural cytotoxic effects resulting from test compounds is an essential research activity. A CellTox Green Cytotoxicity Assay to monitor cytotoxicity in real time of continues cell culture during 40 hours of the compound treatment was used to screen Tox21 10K library compounds in HepG2 cells. CellTox Green Cytotoxicity Assay is a nonlytic, homogeneous, biofluorescent method to measure cytotoxicity in cell culture after experimental manipulation. The assay system uses a proprietary asymmetric cyanine dye that is excluded from viable cells but preferentially stains the dead cell's DNA. […] Viable cells produce no appreciable increases in fluorescence. Therefore, the fluorescence signal produced by the binding interaction with dead cell DNA is proportional to cytotoxicity.
The mixture of HepG2 cell suspension and reagents were dispensed at 600cells/6 ul/well in 1536-well tissue culture treated black solid bottom plates using a Multidrop dispenser. After the assay plates were incubated at a 37 C/5% CO2 incubator for 5 hours, 23 nL of compounds dissolved in DMSO, positive and negative controls was transferred to the assay plate by a pintool work station. The plates were incubated at 37 C for 40 hours. The fluorescence intensity were measured at 0h, 8h, 16h, 24h, 32h and 40h time points using ViewLux plate reader during compound treatment.
Potency means the concentration at half of the fitted maximal effect.

| SMILES | Potency |
| --- | --- |
| CCOC(=O)C(C)Oc1ccc(Oc2cnc3cc(Cl)ccc3n2)cc1 (stereo not given) | inactive |
| OC[C@@H](O)[C@@H](O[C@@H]1O[C@H](CO)[C@H](O)[C@H](O)[C@H]1O)[C@H](O)[C@@H](O)CO | inactive |
| Cc1ccc2c(c1)C(=O)OC2=O | inactive |
| C1COCCN1 | inactive |
| Oc1ccc(C(c2ccc(O)cc2)C(Cl)(Cl)Cl)cc1 | inactive |
| O=C(CCCN1CCC(O)(c2ccc(Cl)cc2)CC1)c1ccc(F)cc1 | 24.5 µM (active) |
| O=C(O)CCCC(=O)O | inactive |
| CC1(C)NC(=O)N(c2ccc([N+](=O)[O-])c(C(F)(F)F)c2)C1=O | inactive |
| COC(=O)c1ccc(C)cc1 | inactive |
| CCCCCCCCCCCCO | inactive |
| CC1(C)C(C=C(Cl)Cl)C1C(=O)OCc1cccc(Oc2ccccc2)c1 (stereo not given) | inactive |
| CC(C)[N+](C)(CCOC(=O)C1c2ccccc2Oc2ccccc21)C(C)C | inactive |
| CCCCCCCCCCC(CO)CCCCCCCC (stereo not given) | inactive |
| CC(C)(Oc1ccc(Cl)cc1)C(=O)O | inactive |
| Cc1ccc(S(=O)(=O)O)cc1C | inactive |
| Nc1ccc2c(c1)C(=O)c1ccccc1C2=O | inactive |
| NCCN | inactive |
| Cc1ccc(C(C)(C)C)cc1 | inactive |
| Cc1ccc([N+](=O)[O-])c(C)c1 | inactive |
| C=CCCCCCCCCCC | inactive |

| SMILES | Potency |
| --- | --- |
| CCO[Si](CCCNC(N)=O)(OCC)OCC | inactive |
| Cc1ccc(C(C)(C)C)c(O)c1 | 38.9 µM (active) |
| C[N+](C)(C)CCO | inactive |
| C1CN(SSN2CCOCC2)CCO1 | inactive |
| Cc1ccc(S(=O)(=O)NCl)cc1 | inactive |
| CC[C@]12CCCN3CCc4c(n(c5ccccc45)[C@@](O)(C(=O)OC)C1)[C@@H]32 | inactive |
| CC(=O)O[C@]1(C(C)=O)CC[C@H]2[C@@H]3C=C(C)C4=CC(=O)CC[C@]4(C)[C@H]3CC[C@@]21C | inactive |
| CCCCCCCCCCCCCO | inactive |
| Nc1cc([N+](=O)[O-])ccc1C(=O)O | inactive |
| NCCOCCO | inactive |
| C=C[Si](OCCOC)(OCCOC)OCCOC | inactive |
| CCCCCCC(C)O (stereo not given) | inactive |
| C=C1C[C@H]2[C@@H]3C=C(C)C4=CC(=O)CC[C@]4(C)[C@H]3CC[C@]2(C)[C@@]1(OC(C)=O)C(C)=O | inactive |
| O=Cc1ccccc1C=O | 24.5 µM (active) and inactive |
| COc1cc([C@H]2Oc3cc([C@H]4Oc5cc(O)cc(O)c5C(=O)[C@@H]4O)ccc3O[C@@H]2CO)ccc1O | inactive and 21.3 µM (active) |
| c1ccc2ncccc2c1 | inactive |
| O=C1OC2(c3ccccc31)c1cc(I)c(O)c(I)c1Oc1c2cc(I)c(O)c1I | 13.3 µM (active) [middle of 4 runs] |
| Nc1ccc(N)c(Cl)c1 | inactive and 43.6 µM (active) |
| CC/C(=C(/CC)c1ccc(O)cc1)c1ccc(O)cc1 | inactive |
| Clc1ccc(Sc2cc(Cl)c(Cl)cc2Cl)cc1 | inactive |
